According to PubChem BioAssay (NCATS):
Activity calls are given as the source filed them. Calls follow the shape of the dose curve; as a rule, active = well fitted curve in the direction sought with a large enough effect; inconclusive = small, poorly fitted or top-dose-only effect, or another doubt; inactive = no such curve, though single readings can be large or run the other way.

target: T1, Hexokinase-4 (Homo sapiens) + Glucokinase regulatory protein (Homo sapiens) (UniProt P35557+Q14397); assay: qHTS assay for inhibitors of recombinant human GCK-GKRP interaction: Diaphorase-coupled assay (AID 743205); conditions: G6PDH/diaphorase resorufin fluorescence; series mostly up to 57.5 µM; activity change, positive = activation: at the top concentration
Procedure, shortened: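 25 mM Hepes pH 7.6, 5 mM glucose, 0.4 mM ATP, 4 U/ml G6PDH; 10 nM each GST-GCK/FLAG-GKRP. Kinetic fluorescence read, 1/min × 30 min. Normalized: DMSO ± enzyme = max/min.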

T1 sequence (P35557 whole entry, looked up): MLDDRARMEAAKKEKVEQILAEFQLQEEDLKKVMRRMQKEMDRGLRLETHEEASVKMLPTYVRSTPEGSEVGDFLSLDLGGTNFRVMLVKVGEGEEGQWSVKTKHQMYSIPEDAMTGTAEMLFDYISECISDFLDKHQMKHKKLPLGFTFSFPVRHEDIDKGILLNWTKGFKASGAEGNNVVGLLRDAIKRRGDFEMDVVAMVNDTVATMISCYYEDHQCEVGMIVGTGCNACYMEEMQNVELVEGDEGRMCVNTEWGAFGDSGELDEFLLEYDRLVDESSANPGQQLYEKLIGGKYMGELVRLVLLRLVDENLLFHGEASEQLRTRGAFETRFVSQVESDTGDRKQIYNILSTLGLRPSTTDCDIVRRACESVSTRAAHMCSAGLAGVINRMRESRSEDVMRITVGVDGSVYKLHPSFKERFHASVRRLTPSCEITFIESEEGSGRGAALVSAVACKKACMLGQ
T1 sequence (Q14397 whole entry, looked up): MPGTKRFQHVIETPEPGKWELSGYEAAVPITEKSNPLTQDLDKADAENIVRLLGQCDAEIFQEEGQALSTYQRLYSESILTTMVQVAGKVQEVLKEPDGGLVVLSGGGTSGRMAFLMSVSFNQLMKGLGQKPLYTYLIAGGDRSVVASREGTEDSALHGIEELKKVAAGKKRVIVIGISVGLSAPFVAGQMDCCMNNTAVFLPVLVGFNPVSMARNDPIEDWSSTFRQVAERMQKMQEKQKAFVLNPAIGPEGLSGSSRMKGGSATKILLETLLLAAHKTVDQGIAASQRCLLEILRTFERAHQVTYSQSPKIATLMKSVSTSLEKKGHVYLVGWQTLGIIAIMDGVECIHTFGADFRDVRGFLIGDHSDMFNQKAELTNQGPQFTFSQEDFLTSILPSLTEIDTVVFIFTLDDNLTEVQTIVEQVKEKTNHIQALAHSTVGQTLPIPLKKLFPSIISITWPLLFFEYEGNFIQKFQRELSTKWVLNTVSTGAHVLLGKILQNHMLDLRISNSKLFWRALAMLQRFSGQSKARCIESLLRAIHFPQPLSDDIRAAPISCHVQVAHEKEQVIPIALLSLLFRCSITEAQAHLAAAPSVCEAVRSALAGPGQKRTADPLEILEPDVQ

| Structure (SMILES) | activity change, positive = activation |
| --- | --- |
| COC(=O)C(C)(N)Cc1ccc(O)cc1 (stereo not given) | 1.74% (inactive) |
| Nc1ncnc2c1nc(Sc1ccc(Cl)cc1)n2[C@H]1OC2COP(=O)(O)O[C@@H]2C1O (stereo not given in full) | 1.06% (inactive) |
| CCN(CC)CCOC(=O)c1cc(Cl)c(N)cc1OC | -2.09% (inactive) |
| OC[C@H]1NC[C@@H](O)[C@@H]1O | -0.3% (inactive) |
| COc1ccc(CCN(C)CCc2ccc(OC)c(OC)c2)cc1OC | -1.88% (inactive) |
| CC(C)(CO)Cc1cc(C(C)(C)C)c(O)c(C(C)(C)C)c1 | 0.448% (inactive) |
| N[C@H](C(=O)O)[C@H](O)C(=O)O | -5.06% (inactive) |
| NCCNS(=O)(=O)c1cccc2c(Cl)cccc12 | -1.79% (inactive) |
| C[C@@]1(C2CCCC2)Cc2cc(OCC(=O)O)c(Cl)c(Cl)c2C1=O | 0.13% (inactive) |
| N#CC(C#N)=C(N)/C(C#N)=C/c1ccc(O)cc1 | -17% (inactive) |
| CCCn1c(=O)c(C)cn2nc(N)nc12 | -2.95% (inactive) |
| NC(=O)c1cc[n+](CC2=C(C(=O)O)N3C(=O)[C@@H](NC(=O)[C@@H](c4ccccc4)S(=O)(=O)[O-])[C@H]3SC2)cc1 | -5.59% (inactive) |
| O=C(O)/C=C/c1cnc[nH]1 | -1.01% (inactive) |
| CN(CC[C@@H](Oc1ccc(C(F)(F)F)cc1)c1ccccc1)CC(=O)O | -3.88% (inactive) |
| CN1CC(O)C(O)C(O)C1CO (stereo not given) | 2.34% (inactive) |
| CCCCCC[C@@H]([C@@H](C)O)n1cnc2c(N)ncnc21 | -1.09% (inactive) |
| Nn1nnc2ccccc21 | -1.35% (inactive) |

target: T1, Hexokinase-4 (Homo sapiens) + Glucokinase regulatory protein (Homo sapiens); assay: qHTS assay for inhibitors of recombinant human GCK-GKRP interaction: ADP-Glo assay (AID 743206); conditions: ADP-Glo luminescence, 60 min; series mostly up to 76.9 µM; activity, positive = activation: at the top concentration; also: potency is read from the fitted curve at half-maximal effect;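 as to activity, positive = activation: plate controls were DMSO plus enzyme for no effect and no enzyme for full effect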
Procedure, shortened: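 GST-GCK and FLAG-GKRP (15 nM each in the dispensed mix, with 2 uM S6P) react with 0.4 mM ATP and 5 mM glucose (final) in Hepes pH 7.6 for 60 min at room temperature. ADP is measured by ADP-Glo luminescence.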

| Structure (SMILES) | activity, positive = activation | Potency |
| --- | --- | --- |
| O=C(O)C1CCNCC1 | -0.0403% (inactive) |  |
| Cc1cc2c(cc1Cl)N(C(=O)Nc1ccnc3ccccc13)CC2 | 3.07% (inactive) |  |
| C=CCn1c(=O)c2c(nc(-c3ccc(S(=O)(=O)O)cc3)n2C)n(C)c1=O | 5.95% (inactive) |  |
| O=c1cc(O)cc(/C=C/c2ccc(O)c(O)c2)o1 | -1.46% (inactive) |  |
| [Li+] | 0.925% (inactive) |  |
| N=C(N)c1ccccc1 | 2.98% (inactive) |  |
| CC(=O)/C(C)=N/O | -1.27% (inactive) |  |
| NC/C=C\C(=O)O | 2.62% (inactive) |  |
| CC(=O)O[C@H]1Cc2ccccc2N(C(N)=O)c2ccccc21 | -0.0699% (inactive) |  |
| CN1CCC2(CCN3CCc4c(oc5ccccc45)C3C2)N(C)C1=O (stereo not given) | 1.27% (inactive) |  |
| O=C(O)c1cccnc1C(=O)O | 1.07% (inactive) |  |
| CCCCOc1cc(CC2CNC(=O)N2)ccc1OC (stereo not given) | 3.36% (inactive) |  |
| O=C(O)C1=CC(=C(c2ccc(O)c(C(=O)O)c2)c2ccc(O)c(C(=O)O)c2)C=CC1=O |  | 4.47 µM (active) |
| c1ccc(C(NCc2cccnc2)(c2ccccc2)c2ccccc2)cc1 | 1.18% (inactive) |  |
| CCN1C(=O)C=CC1=O | 3.78% (inactive) |  |
| C#CC(N)CCC(=O)O (stereo not given) | 0.302% (inactive) |  |
| CC(=O)N[C@@H](Cc1c[nH]c2ccccc12)C(=O)OCc1cc(C(F)(F)F)cc(C(F)(F)F)c1 | 2.49% (inactive) |  |
| NC(Cc1cccc(-c2ccccc2CP(=O)(O)O)c1)C(=O)O (stereo not given) | 2.15% (inactive) |  |
| CC(=O)O[C@H]1CC2(C)[C@@H](C[C@@H](O)[C@H]3[C@@]4(C)CC[C@@H](O)[C@@H](C)[C@@H]4CC[C@@]32C)C1=C(CCC=C(C)C)C(=O)O (stereo not given in full) | 0.657% (inactive) |  |

| Structure (SMILES) | activity, positive = activation | Potency |
| --- | --- | --- |
| COc1ccccc1N1CCN(CCCNc2c(C)c(=O)n(C)c(=O)n2C)CC1 | -0.0851% (inactive) |  |
| N[C@H]1CONC1=O | 2.66% (inactive) |  |
| COC(=O)C(C)(N)Cc1ccc(O)cc1 (stereo not given) | 1.16% (inactive) |  |
| Nc1ncnc2c1nc(Sc1ccc(Cl)cc1)n2[C@H]1OC2COP(=O)(O)O[C@@H]2C1O (stereo not given in full) | 3.42% (inactive) |  |
| CCN(CC)CCOC(=O)c1cc(Cl)c(N)cc1OC | 2.94% (inactive) |  |
| OC[C@H]1NC[C@@H](O)[C@@H]1O | 2.88% (inactive) |  |
| COc1ccc(CCN(C)CCc2ccc(OC)c(OC)c2)cc1OC | 2.6% (inactive) |  |
| CC(C)(CO)Cc1cc(C(C)(C)C)c(O)c(C(C)(C)C)c1 | 2.05% (inactive) |  |
| N[C@H](C(=O)O)[C@H](O)C(=O)O | 1.13% (inactive) |  |
| NCCNS(=O)(=O)c1cccc2c(Cl)cccc12 | -1.44% (inactive) |  |
| C[C@@]1(C2CCCC2)Cc2cc(OCC(=O)O)c(Cl)c(Cl)c2C1=O | 4.84% (inactive) |  |
| N#CC(C#N)=C(N)/C(C#N)=C/c1ccc(O)cc1 | 1.41% (inactive) |  |
| CCCn1c(=O)c(C)cn2nc(N)nc12 | 0.208% (inactive) |  |
| NC(=O)c1cc[n+](CC2=C(C(=O)O)N3C(=O)[C@@H](NC(=O)[C@@H](c4ccccc4)S(=O)(=O)[O-])[C@H]3SC2)cc1 | 10.2% (inactive) |  |
| O=C(O)/C=C/c1cnc[nH]1 | -0.552% (inactive) |  |
| CN(CC[C@@H](Oc1ccc(C(F)(F)F)cc1)c1ccccc1)CC(=O)O | 4.42% (inactive) |  |
| CN1CC(O)C(O)C(O)C1CO (stereo not given) | 1.67% (inactive) |  |
| CCCCCC[C@@H]([C@@H](C)O)n1cnc2c(N)ncnc21 | 2.58% (inactive) |  |
| Nn1nnc2ccccc21 | 2.75% (inactive) |  |
